Assay results as given in PubChem BioAssay (NCATS).
Records with an inconclusive call do not appear. Unmarked numbers belong to inactive results. Active and inactive are the calls of the source. Calls follow the shape of the dose curve; as a rule, active = well fitted curve in the direction sought with a large enough effect; inconclusive = small, poorly fitted or top-dose-only effect, or another doubt; inactive = no such curve, though single readings can be large; an effect the other way counts as inactive or inconclusive. Where a SMILES comes first, the peptide text is derived from it. Bridges are numbered along the chain shown (N, C = ends). [ ]: non-standard residue; d: D form. The star is where a group is joined. X1 = CCC(C)C(N)C1=NC(C(=O)*)CS1; PhLac = O=C(O)[CH](O)Cc1ccccc1; NMeV = CN[CH](C(=O)O)C(C)C; dOrn = NCCC[C@@H](N)C(=O)O

assay: P-glycoprotein substrates identified in KB-3-1 adenocarcinoma cell line, qHTS therapeutic library screen (AID 1346986); details: KB-3-1 parental cells viability, CellTiter-Glo, 72 h; series mostly up to 44.5 µM; activity change, negative = cytotoxicity: at the top concentration; also: nearly all actives have a fitted effect of over 60% in size
Procedure, shortened: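 Cells seeded 500/well in DMEM/10% FCS; compounds pinned in dose-response; 72 h incubation; CellTiter-Glo added, 5 min, luminescence. KB-8-5-11 run ±tariquidar to test reversal of P-gp resistance.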

Row | Structure (SMILES) | outcome
1 | CC1(C)CC[C@]2(C(=O)O[C@@H]3O[C@H](CO)[C@@H](O)[C@H](O)[C@H]3O)CC[C@]3(C)C(=CCC4[C@@]5(C)C[C@@H](O)[C@H](O)[C@@](C)(CO)C5CC[C@]43C)C2C1 (some centres not stated) | inactive [at 17.4 µM]
2 | CC[C@H]1OC(=O)[C@H](C)[C@@H](O[C@H]2C[C@@](C)(OC)[C@@H](O)[C@H](C)O2)[C@H](C)[C@@H](O[C@@H]2O[C@H](C)C[C@H](N(C)C)[C@H]2O)[C@@](C)(O)C[C@@H](C)[C@@H]2N[C@@H](COCCOC)OC([C@H]2C)[C@]1(C)O | inactive
3 | CC(C)C(C(=O)N1CCCC1C(=O)O)N(C)C(=O)C(O)Cc1ccccc1 (configuration not stated) (H-[PhLac]-[NMeV]-Pro-OH; configuration not given here) | inactive
4 | CCC(C)(O)C(O)C(=O)OCc1ccc(O[C@@H]2O[C@H](CO)[C@@H](O)[C@H](O)[C@H]2O)cc1 (some centres not stated) | inactive [at 17.4 µM]
5 | Cn1c(=O)c2nc(/C=C/c3cccc(Cl)c3)n(C)c2n(C)c1=O | inactive [at 93.4 µM]
6 | C=C(C(=O)OC)C1CCC2(C)C(O[C@@H]3O[C@H](CO)[C@@H](O)[C@H](O)[C@H]3O)CC(=O)C(C)C2C1O (some centres not stated) | inactive [at 17.4 µM]
7 | Cc1ncc([N+](=O)[O-])n1CC(O)CN1CCOCC1 (configuration not stated) | inactive
8 | C=C1C2=CC(O)C(C)C1(C)CC/C(C)=C/CCC1(C)OC1C2=O (configuration not stated) | inactive
9 | CC(C)C1=CCC(C)(O)C(OC2OC(CO)C(O)C(O)C2O)C1 (configuration not stated) | inactive
10 | CC1(C)OC(=O)C(OCC2CC2)=C1c1ccc(S(C)(=O)=O)cc1 | inactive
11 | CCC(C)C(N)C1=NC(C(=O)N[C@@H](CC(C)C)C(=O)N[C@H](CCC(=O)O)C(=O)N[C@H](C(=O)N[C@H]2CCCCNC(=O)[C@H](CC(N)=O)NC(=O)[C@@H](CC(=O)O)NC(=O)[C@H](Cc3cnc[nH]3)NC(=O)[C@@H](Cc3ccccc3)NC(=O)[C@H]([C@@H](C)CC)NC(=O)[C@@H](CCCN)NC2=O)[C@@H](C)CC)CS1 (some centres not stated) (X1-L[dE]IK[dOrn]I[dF]H[dD]N; lactam 4-C) | inactive [at 17.4 µM]
12 | COC1C2=C(COC2=O)C2(C)CCCC(C)(CO)C2C1OC(=O)c1ccccc1 (configuration not stated) | inactive [at 17.4 µM]
13 | C[C@@H]1C[C@H](O)/C=C/[C@H](O)[C@@H](O)CC(=O)O1 | inactive
14 | CC1NC(=O)CNC(=O)C(C(C)C)NC(=O)C2CCCN2C(=O)C(C(C)C)NC(=O)C(Cc2c[nH]c3ccccc23)NC1=O (configuration not stated) (cyclo(GAWVPV); configuration not given here) | inactive [at 17.4 µM]
15 | C=C1CCC[C@]2(C)C[C@]3(O)OC(=O)C(C)=C3C[C@@H]12 | inactive
16 | CN1C(=O)c2ccccc2-n2c(nc3ccccc3c2=O)[C@@]12O[C@H]2c1ccccc1 | inactive
17 | C/C=C(/C)C(=O)O[C@H]1C=C(C)C[C@H](OC(=O)c2ccc(O)cc2)C2[C@](O)(C(C)C)CC[C@@]21C (some centres not stated) | inactive [at 17.4 µM]
18 | Cc1ccc(Sc2cncc3sc(C(N)=O)cc23)cc1 | inactive
19 | O=C(O)c1cc(O[C@@H]2O[C@H](CO[C@@H]3OC[C@@H](O)[C@H](O)[C@H]3O)[C@@H](O)[C@H](O)[C@H]2O)c2ccccc2c1O | inactive [at 17.4 µM]
20 | CCOc1ccc(-c2ccc(Cn3c(CC(C)(C)C(=O)O)c(SC(C)(C)C)c4cc(OCc5ccc(C)cn5)ccc43)cc2)cn1 | inactive
21 | CNC(=O)c1ccc2cc([C@@]3(O)CCn4cncc43)ccc2c1 | inactive
22 | O=C(/C=C/c1ccc(O)cc1)OCC1=C[C@@H](O)[C@@H]2C=CO[C@@H](O[C@@H]3O[C@H](CO)[C@@H](O)[C@H](O)[C@H]3O)[C@H]12 | inactive [at 17.4 µM]
23 | CC(CCC1(O)OC2CC3C4CCC5CC(O[C@@H]6O[C@H](CO)[C@@H](O)[C@H](O)[C@H]6O[C@@H]6OC[C@@H](O)[C@H](O)[C@H]6O)C(O)CC5(C)C4CCC3(C)C2C1C)CO[C@@H]1O[C@H](CO)[C@@H](O)[C@H](O)[C@H]1O (some centres not stated) | inactive [at 9.29 µM]
24 | CC1=CC(=O)CC(C)(C)C1CCC(C)OC1OC(COC(=O)c2cc(O)c(O)c(O)c2)C(O)C(O)C1O (configuration not stated) | inactive [at 17.4 µM]
25 | CCC[C@@H]1C[C@@H](C(=O)N[C@@H]([C@H]2O[C@H](SC)[C@H](O)[C@@H](O)[C@@H]2O)[C@@H](C)O)N(C)C1 | inactive
26 | OC[C@H]1O[C@@H](Oc2cc(O)cc(/C=C/c3ccc(O)cc3)c2)[C@H](O)[C@@H](O)[C@@H]1O | inactive
27 | CC(/C=C/C1(O)C(C)CC(O)CC1(C)C)OC1OC(CO)C(O)C(O)C1O (configuration not stated) | inactive
28 | C=C1CC23CC1(O)CCC2C1=CC2OC(=O)C(C)(C2O)C1C3C(=O)O (configuration not stated) | inactive
29 | Cc1c(N2C(=O)c3ccc(C(=O)O)cc3C2=O)c(=O)n(-c2ccccc2)n1C | inactive
30 | c1ccc(Nc2nc3c(s2)CCCc2[nH]ncc2-3)nc1 | inactive

assay: P-glycoprotein substrates identified in KB-8-5-11 adenocarcinoma cell line, qHTS therapeutic library screen (AID 1346987); details: KB-8-5-11 (P-gp overexpressing) viability, CellTiter-Glo, 72 h; series mostly up to 44.5 µM; activity change, negative = cytotoxicity: at the top concentration; also: nearly all actives have a fitted effect of over 65% in size; also: potency is read from the fitted curve at half-maximal effect; as to activity change, negative = cytotoxicity: % is scaled to controls: 0 for no effect and ±100 for the full control effect
Procedure, shortened: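 KB-8-5-11, a colchicine-selected P-gp-overexpressing KB-3-1 subline, was grown without colchicine for the assay. Cells were seeded at 500 cells/well, dosed in concentration-response and incubated 72 h at 37 degree C, 5% CO2. Viability was read by CellTiter-Glo luminescence.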

Row | Structure (SMILES) | outcome | activity change, negative = cytotoxicity | Potency
31 | CC1=CCC2C(C)(CO)CCCC2(C)C1CC12OC1C(O)C(CO)=CC2O (configuration not stated) | inactive |  | 
32 | CC(=O)O[C@H]1CC[C@@]2(CI)C(=CC[C@@H]3[C@@H]2CC[C@]2(C)[C@@H]([C@H](C)CCCC(C)C)CC[C@@H]32)C1 | inactive [at 9.29 µM] |  | 
33 | C=C/C=C/[C@@H]1OC[C@H](/C=C/C=C/C)[C@H]1O | inactive [at 93.4 µM] |  | 
34 | C[C@@H](O)[C@H](N)C(=O)N1CCC[C@H]1C(=O)N1CCC[C@H]1C(=O)N[C@H](C(N)=O)[C@@H](C)O (H-TPPT-NH2) | inactive [at 9.29 µM] |  | 
35 | CC[C@H](/C=C/[C@@H](C)[C@H]1CC[C@H]2[C@@H]3CC=C4C[C@@H](O)CC[C@]4(C)[C@H]3CC[C@]12C)C(C)C |  | 0.93% [at 5.11 µM] | 
36 | CC1OC(OC2C(CO)OC(OCC3OC(OC(=O)C45CCC(C)(C)CC4C4=CCC6C7(C)CCC(OC8OC(C(=O)O)C(O)C(OC9OC(CO)C(O)C(O)C9O)C8O)C(C)(C)C7CCC6(C)C4(C)CC5)C(O)C(O)C3O)C(O)C2O)C(O)C(O)C1O (configuration not stated) | inactive [at 9.29 µM] |  | 
37 | CC(=O)O[C@@]1(C)C[C@@H](O)[C@]2(O)C=CO[C@@H](O[C@@H]3O[C@H](CO)[C@@H](O)[C@H](O)[C@H]3O)[C@@H]21 | inactive [at 17.3 µM] |  | 
38 | CC(C)=CCc1ccc(Oc2c(O)cc(C)cc2CO)c(C(=O)O)c1O | inactive |  | 
39 | CC(/C=C/C1(O)C2(C)COC1(C)CC(=O)C2)O[C@@H]1O[C@H](CO)[C@@H](O)[C@H](O)[C@H]1O (some centres not stated) | inactive [at 17.3 µM] |  | 
40 | Nc1ccn([C@@H]2C(F)=C(CO)[C@@H](O)[C@H]2O)c(=O)n1 |  |  | 10.3 µM (active)
41 | CC1(C)CC[C@]2(C(=O)O[C@@H]3O[C@H](CO)[C@@H](O)[C@H](O)[C@H]3O)CC[C@]3(C)C(=CCC4[C@@]5(C)C[C@@H](O)[C@H](O)[C@@](C)(CO)C5CC[C@]43C)C2C1 (some centres not stated) |  | 6.32% [at 17.3 µM] | 
42 | CC[C@H]1OC(=O)[C@H](C)[C@@H](O[C@H]2C[C@@](C)(OC)[C@@H](O)[C@H](C)O2)[C@H](C)[C@@H](O[C@@H]2O[C@H](C)C[C@H](N(C)C)[C@H]2O)[C@@](C)(O)C[C@@H](C)[C@@H]2N[C@@H](COCCOC)OC([C@H]2C)[C@]1(C)O | inactive |  | 
43 | CC(C)C(C(=O)N1CCCC1C(=O)O)N(C)C(=O)C(O)Cc1ccccc1 (configuration not stated) (H-[PhLac]-[NMeV]-Pro-OH; configuration not given here) |  | 1.1% | 
44 | CCC(C)(O)C(O)C(=O)OCc1ccc(O[C@@H]2O[C@H](CO)[C@@H](O)[C@H](O)[C@H]2O)cc1 (some centres not stated) |  | 2.42% [at 17.3 µM] | 
45 | Cn1c(=O)c2nc(/C=C/c3cccc(Cl)c3)n(C)c2n(C)c1=O | inactive [at 93.4 µM] |  | 
46 | C=C(C(=O)OC)C1CCC2(C)C(O[C@@H]3O[C@H](CO)[C@@H](O)[C@H](O)[C@H]3O)CC(=O)C(C)C2C1O (some centres not stated) |  | 0.216% [at 17.3 µM] | 

Row | Structure (SMILES) | outcome | activity change, negative = cytotoxicity | Potency
47 | Cc1ncc([N+](=O)[O-])n1CC(O)CN1CCOCC1 (configuration not stated) | inactive |  | 
48 | C=C1C2=CC(O)C(C)C1(C)CC/C(C)=C/CCC1(C)OC1C2=O (configuration not stated) | inactive |  | 
49 | CC(C)C1=CCC(C)(O)C(OC2OC(CO)C(O)C(O)C2O)C1 (configuration not stated) |  | 5.17% | 
50 | CC1(C)OC(=O)C(OCC2CC2)=C1c1ccc(S(C)(=O)=O)cc1 |  | 9.53% | 
51 | CCC(C)C(N)C1=NC(C(=O)N[C@@H](CC(C)C)C(=O)N[C@H](CCC(=O)O)C(=O)N[C@H](C(=O)N[C@H]2CCCCNC(=O)[C@H](CC(N)=O)NC(=O)[C@@H](CC(=O)O)NC(=O)[C@H](Cc3cnc[nH]3)NC(=O)[C@@H](Cc3ccccc3)NC(=O)[C@H]([C@@H](C)CC)NC(=O)[C@@H](CCCN)NC2=O)[C@@H](C)CC)CS1 (some centres not stated) (X1-L[dE]IK[dOrn]I[dF]H[dD]N; lactam 4-C) |  |  | inactive
52 | COC1C2=C(COC2=O)C2(C)CCCC(C)(CO)C2C1OC(=O)c1ccccc1 (configuration not stated) | inactive [at 17.3 µM] |  | 
53 | C[C@@H]1C[C@H](O)/C=C/[C@H](O)[C@@H](O)CC(=O)O1 |  | 4.95% | 
54 | CC1NC(=O)CNC(=O)C(C(C)C)NC(=O)C2CCCN2C(=O)C(C(C)C)NC(=O)C(Cc2c[nH]c3ccccc23)NC1=O (configuration not stated) (cyclo(GAWVPV); configuration not given here) | inactive [at 17.3 µM] |  | 
55 | C=C1CCC[C@]2(C)C[C@]3(O)OC(=O)C(C)=C3C[C@@H]12 | inactive |  | 
56 | CN1C(=O)c2ccccc2-n2c(nc3ccccc3c2=O)[C@@]12O[C@H]2c1ccccc1 |  | -3.27% | 
57 | C/C=C(/C)C(=O)O[C@H]1C=C(C)C[C@H](OC(=O)c2ccc(O)cc2)C2[C@](O)(C(C)C)CC[C@@]21C (some centres not stated) |  | -11.2% [at 17.3 µM] | 
58 | Cc1ccc(Sc2cncc3sc(C(N)=O)cc23)cc1 |  | -12.6% | 
59 | O=C(O)c1cc(O[C@@H]2O[C@H](CO[C@@H]3OC[C@@H](O)[C@H](O)[C@H]3O)[C@@H](O)[C@H](O)[C@H]2O)c2ccccc2c1O | inactive [at 17.3 µM] |  | 
60 | CCOc1ccc(-c2ccc(Cn3c(CC(C)(C)C(=O)O)c(SC(C)(C)C)c4cc(OCc5ccc(C)cn5)ccc43)cc2)cn1 |  |  | inactive
61 | CNC(=O)c1ccc2cc([C@@]3(O)CCn4cncc43)ccc2c1 | inactive |  | 
62 | O=C(/C=C/c1ccc(O)cc1)OCC1=C[C@@H](O)[C@@H]2C=CO[C@@H](O[C@@H]3O[C@H](CO)[C@@H](O)[C@H](O)[C@H]3O)[C@H]12 | inactive [at 17.3 µM] |  | 
